Screening results as filed in PubChem BioAssay.
Only a selection was taken, and hits are over-represented in it overall.
Shiga inhibitor: Shiga toxin inhibition; 290,000 tested, 9.2% active; Vero cells, Shiga toxin protein synthesis inhibition reporter; inhibition, % at 38.7 µM; in the data active = inhibition mostly above about 28%, no sharp cut-off; inactive = mostly below about 43%; note: 0% is about no effect
Sm TGR block: S. mansoni TGR enzyme inhibition; Potency, µM (top dose mostly 114 µM), for the others: top-dose activity change, negative = inhibition, actives largely listed as inhibitors; purified TGR, DTNB reduction, TNB absorbance 405 nm; 360,000 tested, 3% active; Q962Y6; note: potency is the fitted concentration of half-maximal effect; % is set by controls: 0 for no effect and ±100 for the full control effect; nearly all actives have a fitted effect of over 60% in size
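First, TGR (20 nM dispensed) and NADPH were mixed with compound. Second, a 15 min room-temperature incubation followed. Third, further NADPH and then DTNB were added to start the reaction. Finally, TNB absorbance was monitored kinetically.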
Tb PYK inh: inhibitors of Trypanosoma brucei pyruvate kinase. AID 624173. Potency, µM (top dose mostly 76.8 µM), for inactives: at the top dose activity, negative = inhibition, hits mostly inhibitors. TbPYK enzyme, Kinase-Glo Plus ATP luminescence, 45 min. Q57TT1. 410,000 tested, 0.12% active; note: potency is the fitted concentration of half-maximal effect; % is set by controls: 0 for no effect and ±100 for the full control effect; nearly all actives have a fitted effect of over 50% in size
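Enzyme and substrate buffer are dispensed first and compound is pin-transferred. ADP at 130 uM final then starts the reaction, which runs 45 min at room temperature. Detection reagent is added for 10 min before luminescence is imaged.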
Cycloheximide cs: counter-screen hit for Shiga toxin inhibitors, cycloheximide; 300,000 tested, 12% active; max response, %; AID 2314; cell reporter, cycloheximide protein synthesis inhibition counterscreen; in the data active = max response mostly above about 13%, no sharp cut-off; inactive = mostly below about 14%; note: read at 38.3 µM for the half of the compounds with a filed dose; 0% is about no effect
Giardia FBPA inh: Giardia lamblia aldolase inhibition; purified Giardia FBPA; Potency, µM (top dose mostly 59.6 µM), inactives show top-dose activity, negative = inhibition, usual class: inhibitors; 290,000 tested, 0.71% active; AID 2451; note: potency is the fitted concentration of half-maximal effect; % is set by controls: 0 for no effect and ±100 for the full control effect; nearly all actives have a fitted effect of over 55% in size
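Giardia FBPA (40 nM reagent) was preincubated 10 min at RT with compound (up to 57.5 uM final), then substrate plus GAPDH/TPI/NAD/arsenate coupling system with diaphorase/resazurin was added; resorufin fluorescence (525/598 nm) was read after 20 min.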
LmPK inh: LmPK (Leishmania mexicana) enzyme inhibition; purified LmPK, Kinase-Glo ATP luminescence, 1 h; Potency, µM (series often up to 57.5 µM), for inactives: at the top dose activity change, negative = inhibition, actives largely listed as inhibitors; 290,000 tested, 0.37% active; note: potency is the fitted concentration of half-maximal effect; % is set by controls: 0 for no effect and ±100 for the full control effect
Target sequence (Q27686 whole entry, looked up): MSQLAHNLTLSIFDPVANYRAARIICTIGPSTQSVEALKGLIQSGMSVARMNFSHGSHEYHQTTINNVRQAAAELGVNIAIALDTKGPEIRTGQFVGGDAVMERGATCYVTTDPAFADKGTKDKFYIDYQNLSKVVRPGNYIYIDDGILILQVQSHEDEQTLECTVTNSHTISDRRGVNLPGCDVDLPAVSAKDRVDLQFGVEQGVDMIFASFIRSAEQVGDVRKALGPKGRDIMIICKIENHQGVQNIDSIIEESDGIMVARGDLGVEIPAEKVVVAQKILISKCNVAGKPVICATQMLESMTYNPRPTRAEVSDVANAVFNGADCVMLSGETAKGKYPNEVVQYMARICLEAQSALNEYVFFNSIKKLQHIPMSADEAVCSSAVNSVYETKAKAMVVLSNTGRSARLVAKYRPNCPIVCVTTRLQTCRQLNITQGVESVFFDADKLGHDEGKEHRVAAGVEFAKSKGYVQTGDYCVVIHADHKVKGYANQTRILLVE
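0.1 nM LmPK, 0.5 mM PEP, 0.1 mM ADP; 50 mM imidazole pH 7.2, 7 mM MgCl2, 50 mM KCl; 1 h RT. Kinase-Glo luminescence readout, normalized to no-enzyme (full inhibition) and uninhibited wells.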
An asterisk follows results filed as active; ? = inconclusive; / = no result given; + = active, no number; [ ] = another dose, or the depositor's remark. Unless noted, calls come from the whole dose curve; as a rule, active = well fitted curve in the direction sought with a large enough effect; inconclusive = small, poorly fitted or top-dose-only effect, or another doubt; inactive = no such curve, though single readings can be large; an effect the other way counts as inactive or inconclusive.

SMILES	Shiga inhibitor	Sm TGR block	Tb PYK inh	Cycloheximide cs	Giardia FBPA inh	LmPK inh
CNC(=O)c1cccn(Cc2cc(C(F)(F)F)cc(C(F)(F)F)c2)c1=O	-1.9	-1.3%	5.1%	3.8	-0.2%	5.3%
CNc1nc(N)c(C(=O)Nc2cc(C)on2)s1	88.2*	-5.1%	-26.7%	30.1*	?	11.1%
CC1(NC(=O)Nc2cccc(Br)c2)CCS(=O)(=O)C1 (stereo not given)	/	/	-6.4%	/	/	/
COc1cccc(C2Nc3ccccc3C(=O)N2O)c1O (stereo not given)	40.5	-3.3%	-10.2%	2.9	-3.1%	-0.5%
CCOC(=O)c1ccc2c(c1)N(CC#N)C(=O)C(C)(C)O2	30.7	-0.9%	-0.2%	16.9*	-1.2%	-0.6%
CC(=O)Nc1c(I)c(C(=O)N[C@H]2C(O)O[C@H](CO)[C@@H](O)[C@@H]2O)c(I)c(N(C)C(C)=O)c1I (stereo not given in full)	/	-4.8%	5.8%	/	/	/
Cc1ccc(NC(=O)CSc2nc3ncccc3[nH]2)cc1F	/	-0.4%	4.8%	/	/	/
CC(C)[C@H](NC(=O)c1ccco1)C(=O)OCC(=O)N1CC(=O)Nc2ccccc21	19.7	?	6.1%	-1.3	1.1%	0.7%
O=C(COc1ccccc1)NCC1CCCO1 (stereo not given)	19.5	-19.6%	0.5%	-0.8	1.3%	-1.6%
Cc1ccnc(Nc2nc(-c3ccc(O)cc3)cs2)c1	119.8*	?	-7.6%	34.6*	4.4%	-7.1%
COc1cc(/C=C2\CCOC2=O)cc(OC)c1OC	-10.0	-3.2%	-7.1%	2.5	-12.4%	-0.6%
Cc1cc(C)nc(Nc2cccc(Cl)c2)n1	33.6	0.0%	2.2%	15.1*	-16.3%	-0.9%
N#CC1=C(SCC(=O)Nc2ccc(C(=O)O)cc2)NC(=O)CC1c1ccco1 (stereo not given)	-2.9	35.5µM*	-19.9%	9.9	-4.8%	-0.4%
CC(NC(=O)COC(=O)c1ccco1)C12CC3CC(CC(C3)C1)C2 (stereo not given)	-4.2	/	/	-9.8	/	/
O=S1(=O)CCOC[C@H](c2ccccc2)N1Cc1cccc(Cl)c1	-1.2	4.2%	-3.8%	-1.6	-2.2%	-7.3%
COC(=O)c1ccc2c(c1)c(I)c(-c1ccc(OC)cc1)n2C	+	/	/	37.1*	-1.2%	/
Cc1ccccc1OCC(=O)NNC(=O)C1CC(=O)N(c2ccc3c(c2)OCCO3)C1 (stereo not given)	/	-5.7%	-3.1%	/	/	/
O=C(COC(=O)C1CCN(S(=O)(=O)c2cccs2)CC1)Nc1ccccc1	18.6	-14.2%	-6.8%	-2.3	3.6%	0.1%
CC(=O)Nc1ccc(-c2csc(NCCc3ccccc3)n2)cc1	89.7	0.0%	-5.3%	21.2*	3.1%	9.7%
COc1ccc(NC(=S)N/C(=N/CS(=O)(=O)c2ccccc2)c2ccccc2)cc1	69.7*	39.8µM*	-5.5%	35.2*	-13.9%	-0.7%
O=C(CN1C(=O)NC2(CCCCC2)C1=O)N1CCN(S(=O)(=O)c2ccc(Cl)s2)CC1	/	-2.0%	-3.4%	/	/	/
COc1ccc(C2C(C(=O)NCc3ccccn3)CCC(=O)N2c2cc(OC)c(OC)c(OC)c2)cc1 (stereo not given)	94.2*	-3.8%	-6.5%	39.9*	4.8%	3.8%
COc1cccc2cc(-c3nc(-c4ccc(Cl)cc4)cs3)c(=O)oc12	/	2.8%	0.0%	/	/	/
O=C(COC(=O)c1ccc(NC(=O)C2CC=CCC2C(=O)O)cc1)c1ccccc1 (stereo not given)	74.5*	10.9%	-0.9%	35.6*	4.3%	2.3%
COc1ccc([C@H]2[C@H]3C=CC[C@@H](C)[C@@H]3C(=O)N2Cc2ccccc2)cc1Cl	-2.2	11.6%	-3.4%	-6.5	7.3%	-2.8%
SMILES	Shiga inhibitor	Sm TGR block	Tb PYK inh	Cycloheximide cs	Giardia FBPA inh	LmPK inh
CCOC(=O)c1cccc(NS(=O)(=O)c2c(C)nc3sc(C)cn3c2=O)c1	/	7.5%	0.1%	/	/	/
CN(CC(=O)Nc1ccc(Cl)c(C(F)(F)F)c1)C(=O)COC(=O)C1CC2CCCC(C1)C2=O (stereo not given)	/	/	-1.5%	/	/	/
Cc1ccc(S(=O)(=O)N2C[C@@H](C)[C@]3(C2)[C@H](O)[C@H](OC(=O)Nc2c(C)noc2C)C[C@H]2C(=O)N(c4ccccc4)C(=O)[C@H]23)cc1	/	/	0.8%	/	/	/
CC(C)(C)C(=O)O/N=C(\N)c1ccc(Br)cc1	17.8	-5.4%	-4.5%	1.3	1.4%	-9.7%
CN(C)c1ccc(NC(=O)c2ccc(N3CCOCC3)nc2)cc1	78.6*	6.9%	-25.7%	34.2*	/	-8.9%
CC(C)(C)c1ccc(C(=O)NC(=S)Nc2ccc(N3CCOCC3)cc2)cc1	-3.5	-6.6%	15.3%	-1.3	0.2%	1.5%
CSc1nc2ccc(NC(=O)c3cc4ccccc4o3)cc2s1	70.4*	-13.0%	1.0%	30.0*	-5.1%	-11.6%
